Test results from PubChem BioAssay (NCI).
This is part of a sample that, as a whole, favours compounds with a hit. Of some 83,000 tested, about 20% had one in any assay.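 Testing used 96-well plates and a 48-hour single-concentration exposure. Example: -40 means 40% of the starting cells died.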 Values without a mark were called inactive. Active and inactive are the calls of the source. How the source made its calls: active means growth percent below 10; inactive means the rest.

Each compound was assayed on MDA-MB-468 breast (assay: NCI-60 one-dose screen, 48 h (100 = growth as untreated, 0 = no growth, -100 = all killed)). Details: 10 µM unless noted.
Compound `COc1ccc(-c2cc(/C=C3\C(=O)Nc4cc(Cl)ccc43)[nH]n2)cc1` has a growth of 11.3%.
For `N#Cc1nc(-c2cccc(Br)c2)cc(-c2ccc(Nc3nc(N4CCCCC4)nc(N4CCCCC4)n3)cc2)c1N`, the growth was -26.3% (active).
For `COc1cc(-c2nc3c(c(C)nc4c3nnn4-c3ccccc3)c(=O)o2)cc(OC)c1OC`, the growth was 110%.
Work on `O=C(Nc1cc(F)cc2cccnc12)c1cnc(N2CCOCC2)cn1` yielded a growth of 18.5%.
In the case of `COc1ccc(/C=C(\C#N)n2nc3cccc(F)c3n2)cc1`, the growth is reported as 100%.
With `CN(CCC#N)c1ccc(/C=C2\NC(=O)NC2=O)cc1` the growth was 110%.
Compound `COc1ccc(-c2cn(-c3ccc(Cl)cc3)c(SCC(=O)c3ccc([N+](=O)[O-])cc3)n2)cc1` has a growth of 71.2%.
`COc1ccc2[nH]c(C(=O)OCc3ccc4cccc(O)c4n3)cc2c1` was tested, and the growth was -70.8% (active).
In the case of `CN1/C(=C\C=C\C2=[N+](C)c3ccccc3C2(C)C)C(C)(C)c2ccccc21`, the growth is reported as -40.4% (active).
For `O=C(N/N=C/c1ccccc1)C(Oc1ccccc1)c1ccccc1` (stereo not drawn), the growth was 80.2%.
Compound `COc1ccc(NC(=O)COc2ccccc2)c(C(N)=O)c1` has a growth of 16.6%.
For `Nc1ncnc2c1c(-c1ccc(Oc3ccccc3)cc1)nn2C[C@H]1SSC[C@@H]1O`, the growth was -26.7% (active).
In the case of `CC[C@]12C=CCN3CC[C@@]4(c5cc(NC(=O)CCC(=O)O[C@H]6CC[C@H]7[C@@H]8CC[C@H]9CC(=O)CC[C@]9(C)[C@H]8CC[C@]67C)c(OC)cc5N(C)[C@H]4[C@@](O)(C(=O)OC)[C@@H]1OC(C)=O)[C@@H]32`, the growth is reported as 73%.
